Compound activity from PubChem BioAssay.
FECH block: inhibitors of human ferrochelatase, primary screen, biochemical, purified FECH, Ni-mesoporphyrin absorbance | calls only at 10 µM (by protocol) | Ni-mesoporphyrin absorbance 550 nm | 20,000 tested, 3.3% active | AID 1671448, 2021;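 active means enzyme reaction rate more than 3 SD below the solvent-only control wells on the same plate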;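 further: lower slope than DMSO wells means FECH inhibition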
Target sequence (P22830 whole entry, looked up): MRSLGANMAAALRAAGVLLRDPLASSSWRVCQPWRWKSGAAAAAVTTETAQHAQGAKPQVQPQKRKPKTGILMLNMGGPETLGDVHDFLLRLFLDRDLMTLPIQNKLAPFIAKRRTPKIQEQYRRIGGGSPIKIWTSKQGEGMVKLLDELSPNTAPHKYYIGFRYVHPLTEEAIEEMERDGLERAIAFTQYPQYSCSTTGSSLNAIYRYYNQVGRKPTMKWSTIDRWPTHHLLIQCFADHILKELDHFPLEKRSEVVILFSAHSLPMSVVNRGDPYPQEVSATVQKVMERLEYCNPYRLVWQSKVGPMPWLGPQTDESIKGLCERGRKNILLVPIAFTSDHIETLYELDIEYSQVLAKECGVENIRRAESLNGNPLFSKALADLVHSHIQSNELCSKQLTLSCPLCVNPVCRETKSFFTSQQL
An asterisk follows results filed as active. Shown is part of a subset that was picked to be rich in hits.

`CCn1c(C2CCCN(c3nc(C)cc(C)n3)C2)nn(CCN(C)C)c1=O` (centres undefined) gave FECH block inactive.
`COc1ccc(NC(=O)CN(C)S(=O)(=O)c2ccc(C(=O)N3CCOCC3)s2)cc1` gave FECH block active.
Screening O=C1C2CC=CCC2C(=O)N1c1nc2n(n1)C(c1ccccc1)C=C(c1ccccc1)N2 (centres undefined) returned FECH block inactive.
Cc1ccc(N(Cc2nc3nc(C)c(Cl)c(C)n3n2)C(=O)c2ccccc2)cc1 was read as FECH block inactive.
`COc1cc(C(=O)Nc2ccccc2Sc2c(C)c(C)nc3ncnn23)cc(OC)c1OC` gave FECH block inactive.
For O=C(c1cscn1)N1CC[C@@H](c2ccc3ccccc3c2)[C@H](O)C1 the results were FECH block inactive.
Screening CC(C)c1nccn1C(C)c1ccc(-n2cncn2)cc1 (centres undefined) returned FECH block inactive.
CCCCN(Cc1nc2nc(C)cc(C)n2n1)S(=O)(=O)c1ccc(Cl)cc1 was read as FECH block inactive.
O=C(CN1CCCN(Cc2cccc(F)c2)S1(=O)=O)Nc1ccc(F)cc1 was read as FECH block inactive.
For Cc1ccc(CN2c3ccccc3-c3nc(SCC(=O)Nc4cc(Cl)ccc4C)ncc3S2(=O)=O)cc1 the results were FECH block inactive.
`Cc1cccc(-c2cc(Nc3cc(Cl)ccc3O)nc(C)n2)c1` gave FECH block inactive.
`CN(C)c1nc(Nc2ccc(Cl)cc2)c2cnn(-c3ccccc3)c2n1` gave FECH block inactive.
Screening COc1ccc(C(C)(C)C)cc1S(=O)(=O)N1CCN(c2nc(C)cc(N3CCCCC3)n2)CC1 returned FECH block inactive.
`CCCC(C)CN1CCC(n2cc(CN(C)C)nn2)CC1` (centres undefined) gave FECH block active.
For CCCn1cnnc1CNC1CCCC1 the results were FECH block inactive.
Cc1ccc(C2=CC(c3ccc(F)cc3)n3nc(NC(=O)c4ccccc4)nc3N2)cc1 (centres undefined) was read as FECH block inactive.
CC(C)CC(=O)Nc1nc2n(n1)C(c1ccc(Cl)cc1)C=C(c1ccc(Cl)cc1)N2 (centres undefined) was read as FECH block active.
For Cc1ccc(S(=O)(=O)NCc2nc3cccnc3n2C2CCCC2)cc1 the results were FECH block active.
`COc1cc(NC(=O)CSc2cc(Oc3cc(C)cc(C)c3)ncn2)cc(OC)c1` gave FECH block active.
`COc1ccc(OCC(=O)Nc2cc(C)nn2-c2ncnc3c2cnn3-c2cccc(C)c2C)cc1` gave FECH block inactive.
Screening Cc1ccc(-c2nc(CNc3ccnc(C)n3)[nH]c2-c2ccccn2)cc1 returned FECH block inactive.
`COc1ccc(S(N)(=O)=O)cc1-c1noc(C2CCCCC2)n1` gave FECH block inactive.
Cc1nc(OCC(=O)NCc2ccc(N(C)C)cc2)c2c(C)c(C)oc2n1 was read as FECH block inactive.
CNC(=O)[C@@H]1C[C@@H](N)CN1Cc1ccc(Oc2ccccc2)nc1 was read as FECH block inactive.
Screening COc1ccc(OC)c(Nc2nc(NCc3ccccc3)nc3c2cnn3-c2ccccc2)c1 returned FECH block inactive.
CCC(CC)n1nc(C)cc1NC(=O)Cn1nc(C)c2ccccc2c1=O was read as FECH block inactive.
For CCc1ccc(S(=O)(=O)NCCn2c(C(F)(F)F)nc3cccnc32)cc1 the results were FECH block inactive.
`CCOc1ccccc1NC(=O)Nc1ccc(Sc2c(CC)c(C)nc3ncnn23)cc1` gave FECH block inactive.
For Cc1cccc(-c2cc(Nc3ccc(Nc4ccccc4)cc3)nc(C)n2)c1 the results were FECH block inactive.
Screening CN(C)C(C(=O)NCC1(O)CCCCC1)c1cccc(F)c1 (centres undefined) returned FECH block active.
For CCCNC(=O)c1nc[nH]c1C(=O)NCC1CCCCC1 the results were FECH block inactive.
`CCc1nc(OCC(=O)NCc2cccc(OC)c2)c2c(-c3ccc(F)cc3)noc2n1` gave FECH block active.
Screening CCc1ccc(NC(=O)C2CCCN2S(=O)(=O)c2cc(C(=O)OC)n(C)c2)cc1 (centres undefined) returned FECH block inactive.
Screening CCc1nc2nc3c(c(=O)n2[nH]1)CCC3 returned FECH block inactive.
CCOC(=O)c1cc2n(n1)CC(C)(C(=O)NCCC(C)C)N(c1ccc(Cl)cc1)C2=O (centres undefined) was read as FECH block inactive.
Screening Cc1cccc(N2C(=O)N(Cc3ccc(C)c(C)c3)c3ccccc3S2(=O)=O)c1 returned FECH block active.
Screening Cc1ccccc1N1C(=O)N(CC(=O)NC2CCCC2)c2ccccc2S1(=O)=O returned FECH block inactive.
`Cc1cc(C)n2nc(CN(C(=O)c3ccco3)c3ccc(F)cc3)nc2n1` gave FECH block active.
For CCOC(=O)CCc1c(C)nc2nc(CNc3ccccc3OCC)[nH]n2c1=O the results were FECH block inactive.
For Cc1ccc(S(=O)(=O)N2CCC(CC(=O)NCCN(C)C)CC2)cc1 the results were FECH block inactive.
For Cc1ccc(CNc2nccc(-c3cn(C)nc3C)n2)o1 the results were FECH block inactive.
Screening Cc1ccc(CN2CCN(CC(=O)Nc3ccccc3F)S2(=O)=O)cc1 returned FECH block inactive.
